# Screening data deposited in PubChem by several laboratories.
# Rows were chosen to be rich in hits. Some 3% of all compounds tested hit in one or more screens of this group.
# Arbovirus anti – blocks arbovirus infection; 200,000 compounds, 0.37% hits; inhibition, % at 10 µM; arbovirus infection cell-based antiviral screen; in the data active means inhibition above about 30%
# Mcl1-Noxa inh – Mcl-1/Noxa interaction inhibition; TR-FRET Mcl-1/Noxa peptide binding, 2 h; inhibition, % at 21.7 µM; 220,000 compounds, 1.5% hits; AID 1022;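 active means compounds that cut the protein-peptide binding signal by more than 50% relative to plate controls in a single-dose test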;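 further: His-tagged Mcl-1 with rhodamine Noxa BH3 peptide and terbium anti-His antibody; 0% = Mcl-1 plus Noxa peptide wells and 100% = peptide-only wells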
# Target sequence (Q07820 whole entry, looked up): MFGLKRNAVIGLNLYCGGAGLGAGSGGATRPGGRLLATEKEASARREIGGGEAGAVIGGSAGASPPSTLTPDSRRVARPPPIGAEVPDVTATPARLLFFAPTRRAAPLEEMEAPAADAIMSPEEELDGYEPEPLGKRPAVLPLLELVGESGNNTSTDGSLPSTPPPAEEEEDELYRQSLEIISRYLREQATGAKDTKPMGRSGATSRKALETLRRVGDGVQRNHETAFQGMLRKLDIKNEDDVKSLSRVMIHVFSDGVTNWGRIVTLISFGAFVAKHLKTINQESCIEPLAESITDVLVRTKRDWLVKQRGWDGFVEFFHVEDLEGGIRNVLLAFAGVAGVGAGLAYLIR
# Mcl1-Bid inh – Mcl-1/Bid interaction inhibition | Q07820 | TR-FRET Mcl-1/Bid-Dy647 peptide binding, 1536-well | inhibition, % at 21.7 µM | 220,000 compounds, 0.97% hits | AID 1021;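 active means compounds that cut the binding signal by more than half at the single screening dose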;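 further: His-tagged Mcl-1 with europium anti-His antibody binding Bid BH3 peptide; 0% = Mcl-1 plus peptide wells and 100% = peptide-only wells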
# Bim-Mcl-1 – disrupts Bim peptide binding to human Mcl-1; Q07820; inhibition, % at 10 µM; AID 1009; Bead-based flow cytometry, Bim peptide-Mcl-1 binding; 190,000 compounds, 0.1% hits; in the data active means inhibition above about 40%;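 further: 0% = no compound tracer wells and 100% = peptide blocker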
# 14-3-3 Bad PPI – disrupts binding of bovine 14-3-3 zeta to phospho-Bad peptide; P63103; TR-FRET 14-3-3zeta/Dy647-pBad peptide displacement, 1 h; inhibition, % at 21.7 µM; 220,000 compounds, 0.71% hits; AID 781;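 active means inhibition above about 70%, limit read from the data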;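 further: 0% = full 14-3-3 plus peptide FRET controls and 100% = background without 14-3-3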
# * marks the source's active call; other numbers are inactive results; . = not tested or not shown; [ ] = another dose, or the depositor's remark.
SMILES,Arbovirus anti,Mcl1-Noxa inh,Mcl1-Bid inh,Bim-Mcl-1,14-3-3 Bad PPI
CN(C)c1ccc(CNCCC2(O)CCOC(C)(C)C2)cc1 (centres undefined),9,2,-47,2,75*
COc1cc(C(=O)Nc2nc(-c3ccc(C)cc3)cs2)ccc1OCC(=O)N1CCOCC1,91*,-14,-3,-4,19
COCCn1nnnc1C(c1ccc(O)c(OC)c1)N1CCc2ccccc2C1 (centres undefined),2,77*,-10,-1,45
CC(NC(=O)Cn1nnc(-c2ccncc2)n1)c1ccccc1 (centres undefined),4,13,-4,0,-11
CCn1nc(C)c(NC(=O)c2ccc(Cl)cc2)c1C,8,14,-23,-2,-12
O=C(Nc1ccc(Cl)cc1)Nc1ccc(N2CCOCC2)cc1,-3,.,-19,-5,0
O=C(N/N=C/c1ccc(OC(=O)c2ccc3c(c2)OCO3)cc1)c1cncc(Br)c1,-1,-103,-26,-35,71*
CSc1nc2ccc3nc(NC(=O)c4ccccc4)sc3c2s1,15,29,55*,0,21
O=C(Nc1ccccc1)c1cc2ccccc2o1,-9,-13,-4,-5,-10
COc1ccccc1Cc1nc2ccccc2n1S(=O)(=O)c1ccc(Cl)cc1,-2,0,59*,0,15
Cc1noc(C(=O)Nc2sc3c(c2C#N)CCC3)c1Cl,32*,28,-9,0,1
CCC(C)[C@@H](N)C(=O)N/N=C/c1cccc2nccnc12 (some centres undefined),.,14,-18,.,9
CC(=O)Nc1ccc(-c2nnc(SCC(=O)Nc3ccc4c(c3)oc3ccccc34)n2C)cc1,2,50,-3,-1,35
CC1CC1C(=O)OCC(=O)Nc1ccc2[nH]c(=O)[nH]c2c1 (centres undefined),2,76*,3,0,15
Cc1ccc(CNC(=O)CCS(=O)(=O)c2ccc(Cl)cc2)cc1,3,3,-23,-4,7
N#Cc1c(Cl)c(Cl)c2nnc(-c3ccc(Br)cc3)n2c1Cl,-19,-40,14,7,95*[fluorescence artefact?]
COc1ccccc1N1CCN(C2CCN(C(=O)c3cccs3)CC2)CC1,4,8,58*,1,54
O=C(O)c1cccc(Cn2c(Cl)c(/C=N/NC(=O)c3cc4ccccc4cc3O)sc2=O)c1,.,87*,50,.,9
CCC(C)[C@H](NC(=O)NC(C)C)C(=O)O (some centres undefined),2,-4,6,-1,0
COc1cc(N2CCCC2)c(OC)cc1/C=C(/C#N)c1ccc(F)cc1,4,72*,-5,-9,-4
COc1ccc(-n2cc(-c3ccc(OC(F)F)cc3)[n+]3c2CCCCC3)cc1,0,9,90*,-1,12
Cc1cc(-c2ccccc2)nc(=O)[nH]1,7,15,37,-1,74*
COC(=O)c1cccc(NC(=S)NCc2ccc(Cl)cc2)c1,3,9,-17,-6,-14
COc1ccccc1N(CC(O)Cn1ccnc1C)S(=O)(=O)c1ccc(C)cc1 (centres undefined),-6,-5,-28,0,-13
Fc1ccc(N/N=C/C=C/c2ccccc2)c(F)c1,-36,9,-36,-6,-8
SMILES,Arbovirus anti,Mcl1-Noxa inh,Mcl1-Bid inh,Bim-Mcl-1,14-3-3 Bad PPI
COC(=O)c1cccc(OCC(O)Cn2cnc3cc(C)c(C)cc32)c1 (centres undefined),21,12,-5,0,-14
COc1ccc(C(=O)n2nc(C)c(Br)c2C)cc1,1,85*,16,-4,13
Cc1ccc(Cc2ccc(C(=O)NNC(N)=S)o2)cc1,-9,-12,-81,-3,-23
CN(C)/N=C/c1ccc(P(c2ccc(/C=N/N(C)C)o2)c2ccc(/C=N/N(C)C)o2)o1,31*,13,-47,0,-2
COc1cc(/C=N/NC(=O)C(=O)NCc2ccco2)ccc1O,-3,25,-33,0,-7
COc1ccccc1C(=O)NC(=S)Nc1cc(C(=O)O)ccc1C,7,27,-33,-2,-12
CCCC(=O)Nc1cccc(NC(=O)c2ccc3c(c2)OCCO3)c1,0,5,-26,0,-4
O=C(ONc1ccc(N=NC(=O)c2ccccc2O)cc1)c1ccccc1,-21,84*,88*,0,11
Cc1cccc2cc3c(N)c(C#N)sc3nc12,4,30,-8,4,-2
Cc1ccc(N=Nc2ccc(N)cc2C)c(S(N)(=O)=O)c1,.,52*,15,.,3
